Sampled rows, rich in hits. Any-hit rate of the full collection: about 6.6%.
SW480 rerep: DNA re-replication induction in SW480 cells. Potency, µM (titrated, usually from 46.1 µM), inactives show at the highest dose re-replication activation, most hits filed as activators. SW480 DNA re-replication, Hoechst DNA content imaging, 48 h. 1.8% of 340,000 active. AID 624297; note: % of control where 0% means no effect; nearly all actives have a fitted effect of over 55% in size
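Quantitative HTS format with DMSO vehicle controls; 48 hr drug incubation at 37 C, then 40 min Hoechst staining and scanning imager measurement at 405 nm excitation.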
KB-V1 cytotox: kills drug-selected multidrug resistant KB-V1 cells; KB-V1 MDR cells viability, CellTiter-Glo, 72 h; Potency, µM (series often up to 46.1 µM), usual class: cytotoxic; 3.4% of 400,000 active; note: % is set by controls: 0 for no effect and ±100 for the full control effect; nearly all actives have a fitted effect of over 60% in size
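KB-V1 cells (P-gp-expressing MDR subline of KB-3-1) in phenol-red-free DMEM with 10% FBS were exposed to library compounds over a concentration series for 72 h at 37 degrees C. Viability read by CellTiter-Glo luminescence; concentration-effect curves fitted after normalization.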
RGS4 inh: blocks human RGS4-accelerated GTP hydrolysis; Potency, µM (series often up to 114 µM), without a hit: at the top dose activity change, negative = inhibition, most hits filed as inhibitors; 0.039% of 390,000 active; Transcreener GDP fluorescence polarization, RGS4-accelerated GTP hydrolysis; note: % is set by controls: 0 for no effect and ±100 for the full control effect; nearly all actives have a fitted effect of over 75% in size
Target sequence (P49798 whole entry, looked up): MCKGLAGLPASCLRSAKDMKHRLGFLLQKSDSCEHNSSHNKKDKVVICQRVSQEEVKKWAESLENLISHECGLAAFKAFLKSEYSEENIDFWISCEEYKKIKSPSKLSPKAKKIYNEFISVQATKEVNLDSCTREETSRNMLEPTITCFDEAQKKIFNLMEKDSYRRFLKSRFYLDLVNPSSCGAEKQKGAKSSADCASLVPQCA
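MLSMR compounds (23 nl, pin-transferred) preincubated 10 min at room temperature with a 500nM (2x) first reagent, then RGS4 at 900nM (2x) plus Transcreener GDP mix added; fluorescence polarization (620/688 nm) read before and after 90 min at 30 °C.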
PTAP TSG101 blk: blocks PTAP/TSG101 interaction to inhibit HIV-1 budding; 340,000 tested, under 10 active; AID 493005; Fluorescence polarization, FITC-PTAP peptide / Tsg101 binding; Q99816; Potency, µM (highest dose often 115 µM), for inactives: at the top dose activity change, negative = inhibition, usual class: inhibitors; active = well fitted inhibition curve with a large enough effect in the main read-out, with a control signal flat, not every such curve was filed as active; inconclusive = small, poorly fitted or top-dose-only effect, or effect the other way, or a change in a side signal; inactive = no such curve, though single readings can be large or run the other way; note: % of control where 0% means no effect
Target sequence (Q99816 whole entry, looked up): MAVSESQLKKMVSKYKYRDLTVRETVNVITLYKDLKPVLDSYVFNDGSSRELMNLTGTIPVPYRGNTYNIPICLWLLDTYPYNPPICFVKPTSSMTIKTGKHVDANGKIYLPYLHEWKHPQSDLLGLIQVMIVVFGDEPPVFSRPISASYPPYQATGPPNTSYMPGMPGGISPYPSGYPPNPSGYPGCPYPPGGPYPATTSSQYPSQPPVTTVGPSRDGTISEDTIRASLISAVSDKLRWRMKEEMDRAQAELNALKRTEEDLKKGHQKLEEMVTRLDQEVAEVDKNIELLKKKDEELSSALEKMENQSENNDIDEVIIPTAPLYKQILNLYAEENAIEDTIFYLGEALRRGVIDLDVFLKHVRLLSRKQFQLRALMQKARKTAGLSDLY
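Tsg101 binding domain (10 uM final) was mixed with compound and a FITC-labeled PTAP peptide (50 nM final) in HEPES pH 7.5 buffer with NaCl, Tween 20, EDTA and TCEP; fluorescence polarization was read after 20 min at r.t.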
MCF10A rereplic: inducers of DNA re-replication in MCF 10A breast cells; MCF 10A DNA re-replication, Hoechst nuclear intensity, 48 h; Potency, µM (highest dose often 46.1 µM), for inactives: at the highest dose activity, positive = re-replication, most hits filed as activators; 2.9% of 350,000 active; note: % of control where 0% means no effect; nearly all actives have a fitted effect of over 50% in size
KB-3-1 cytotox: kills parental KB-3-1 adenocarcinoma cells | KB-3-1 viability, CellTiter-Glo ATP luminescence, 72 h | Potency, µM (highest dose often 46.1 µM), most hits filed as cytotoxic | 1.4% of 400,000 active | AID 1347075; note: % is set by controls: 0 for no effect and ±100 for the full control effect; nearly all actives have a fitted effect of over 60% in size
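KB-3-1 cells, DMEM (no phenol red) + 10% FBS; compound by pin transfer, 72 h, 37 °C. Readout: CellTiter-Glo luminescence after 10 min. Data normalized, curve-fitted.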
The depositor's hits bear a star; i = inactive; ? = inconclusive; · = no result given; [ ] = dose if it differs, or a comment. Unless noted, calls come from the whole dose curve; as a rule, active = well fitted curve in the direction sought with a large enough effect; inconclusive = small, poorly fitted or top-dose-only effect, or another doubt; inactive = no such curve, though single readings can be large; an effect the other way counts as inactive or inconclusive. Potency is the fitted concentration of half-maximal effect.

SMILES | SW480 rerep | KB-V1 cytotox | RGS4 inh | PTAP TSG101 blk | MCF10A rereplic | KB-3-1 cytotox
Cc1ccc(-n2ncc3c(NC4CCCCCC4)ncnc32)cc1 | · | i | 12% | · | · | i
Cc1c(Cl)cccc1NC(=O)c1cnc2sc(N3CCOCC3)nn2c1=O | · | · | 12% | · | · | ·
COc1cc(/C=N/N2CCN(c3ccccc3OC)CC2)ccc1O | -6% | i | -5% | -11% | 1% | i
O=C(O)c1ccc(C=C(c2nc3ccccc3s2)c2nc3ccccc3s2)cc1 | 6% | ? | ? | 0% | 18µM* | ?
CCN(C(=O)Cn1nnc2sc3c(c2c1=O)CCC(C(C)(C)C)C3)c1cccc(C)c1 (configuration not stated) | · | i | 13% | · | · | i
COc1ccc(OC)c(NC(=O)Nc2cccc(OCc3cc(=O)n4cc(C)ccc4n3)c2)c1 | · | i | 9% | · | · | i
O=C(NCc1ccccc1)c1ccc(C(=O)N(C2CCCCC2)C2CCCCC2)cc1 | 8% | 23µM* | 15% | 2% | -2% | ?
COc1cc2c(cc1OC)CN(C(=O)/C=C/c1ccccc1[N+](=O)[O-])CC2 | 16µM* | i | -11% | -9% | 13µM* | ?
O=C(CCCc1ccccc1)Nc1nncs1 | -13% | 9.2µM* | -24% | -9% | -4% | i
O=C(CSc1ncccc1-c1nc2ccccc2[nH]1)Nc1ccc2c(c1)OCCO2 | -113% | 9.2µM* | -27% | -2% | 11% | i
FC(F)(Cl)c1nnc2ccc(Cl)nn12 | ? | ? | 27% | 0% | ? | 6.5µM*
COc1cccc2cc(-c3cc(=O)oc4cc(C)c(OCC(C)=O)cc34)oc12 | 6.5µM* | i | -27%[56.9 µM] | -3% | 20% | ?
Cc1cc(C)c2nc(Nc3nc(-c4ccccc4)cc(=O)[nH]3)nc(C)c2c1 | 5% | ? | 0%[11.4 µM] | 0% | ? | i
CN(C)c1ccc(/C=N/NC(=O)c2nnn(-c3nonc3N)c2CN(C)c2ccccc2)cc1 | 9.2µM* | i | 22% | -5% | 12µM* | i
Cc1ccc(C2NC(=O)c3c(sc(C)c3C)N2)c(O)c1 (configuration not stated) | 21µM* | i | ? | 0% | ? | i
Cc1cccc(N2CCN(C(=S)Nc3ccc4nc(N5CCOCC5)cc(C)c4c3)CC2C)c1 (configuration not stated) | ? | i | -8%[11.4 µM] | -9% | 12µM* | i
O=S(=O)(Nc1cc(Sc2ncn[nH]2)c(O)c2ccccc12)c1ccccc1 | 10µM* | i | ? | -2% | 1µM* | i
Cc1cccc2cc(C#N)c(NCc3ccccc3)nc12 | ? | i | 9% | -2% | 23µM* | i
Cc1c(C(=O)NN2CCCCC2)nn(-c2ccc(Cl)cc2Cl)c1-c1ccc(Cl)cc1 | 4% | · | · | · | 13µM* | ·
O=S(=O)(Nc1ccc(Cc2ccncc2)cc1)c1ccc(Cl)c(Cl)c1 | ? | 5.8µM* | 2% | -6% | 53% | ?
CC1=C(C(=O)Nc2cc(Cl)ccc2C)C2(CCCCC2)OC1=O | · | · | -2% | · | · | ·
CCOC(=O)c1oc2ccccc2c1NC(=O)c1ccccc1OC | ? | ? | 26% | -1% | ? | i
Cc1cc(C)nc(NC(=O)CSc2nnnn2-c2ccccc2)n1 | -2% | 21µM* | 11% | -6% | 1% | i
CN(C)c1ccc(/C=C/c2sc3ccccc3[n+]2CCCCI)cc1 | · | 23µM* | · | · | · | ?
COCc1nc(-c2ccc(-c3ccccc3)nc2OC)no1 | -2% | ? | -15% | -3% | 4% | i
SMILES | SW480 rerep | KB-V1 cytotox | RGS4 inh | PTAP TSG101 blk | MCF10A rereplic | KB-3-1 cytotox
CCn1c(SCC(=O)N2CCCc3ccccc32)nc2c1c(=O)n(C)c(=O)n2C | -4% | 2.9µM* | -10% | -10% | 3% | ?
O=C(Cn1c(=O)oc2cc(S(=O)(=O)N3CCCCC3)ccc21)Nc1cccc(Cl)c1 | · | i | 8% | · | · | i
CCN(CC)CCCOc1cc2nc(N3CCCN(C)CC3)nc(NC3CCN(C)CC3)c2cc1OC | · | i | · | · | · | ?
CCCc1cc(=O)n2[nH]c(NCc3ccccc3OC)nc2n1 | · | ? | 31% | · | · | i
N#Cc1cc(C#N)c(N2CCN(c3cccc(Cl)n3)CC2)nc1N | 20% | 18µM* | -26% | -1% | 3.3µM* | i
Cc1ccc(S(=O)(=O)N2CCCC(C(=O)NCCC3=CCCCC3)C2)cc1 (configuration not stated) | -3% | i | 31% | -4% | -21% | i
CCN(CC)c1ccc(C=Nc2cc(C)ccc2C)c(O)c1 | ? | 23µM* | -6% | 0% | 2% | ?
Cc1ccc(C(=O)NC(=S)Nc2c(C)ccc3nsnc23)cc1 | -6% | ? | -25% | -4% | -2% | i
CCc1ccc(NS(=O)(=O)c2ccc(-c3cc(C)no3)cc2)cc1 | · | · | 27% | · | · | ·
O=S(=O)(c1ccc(Br)cc1Cl)N1CCN(CCO)CC1 | -7% | i | 3% | -7% | 6% | i
Cc1ccc(Cn2c(=N)c(C(=O)NCC3CCCO3)cc3c(=O)n4ccccc4nc32)cc1 (configuration not stated) | 18µM* | i | 2% | -2% | 3.3µM* | i
CSc1ncc(C(=O)NCc2ccc(Cl)cc2)c(C(F)(F)F)n1 | · | i | -9% | · | · | i
CCOC(=O)c1c(C)oc2nc(C)nc(N3CCN(c4ccccc4)CC3)c12 | · | ? | -10% | · | · | ?
CN(C)S(=O)(=O)c1ccc(Cl)c(NC(=O)CSc2nc3c(cc2C#N)C(=O)CC(C)(C)C3)c1 | ? | i | -5% | -2% | 2.9µM* | i
O=C(N/N=C/c1ccc(Cl)cc1)c1n[nH]c2c1CCCC2 | ? | 1.3µM* | -3% | 1% | ? | 4.6µM*
O=c1[nH]cnc2nc[nH]c12 | -1% | · | · | · | 0% | ·
Cc1ccc2nc(N3C(=O)C(O)=C(C(=O)c4ccc(C)o4)C3c3cccc(O)c3)sc2c1 (configuration not stated) | 17% | i | -24% | -6% | 23µM* | i
COc1ccc(-c2nc3ccc(C)cn3c2NCc2ccccc2)cc1SC1CCCCC1 | 3%[9.22 µM] | i | -46% | -8% | 18µM* | i
Cc1nc2c(ccc3nc(NC(=O)C(c4ccccc4)c4ccccc4)sc32)s1 | 9% | i | -6% | 1% | 16µM* | i
CC1=C(C(=O)N(C(C)C)C(C)C)CC(CC(=O)NCCc2ccccn2)C(=O)N1CCC1=CCCCC1 (configuration not stated) | · | i | · | · | · | 21µM*
